# From PubChem BioAssay (NCATS)
# Results filed as inconclusive are left out. Activity calls are given as the source filed them. The call rests on the fitted dose curve; in most records, active means well fitted cell-killing curve with a large enough effect; inconclusive means small, poorly fitted or top-dose-only effect, or effect the other way; inactive means no such curve, though single readings can be large or run the other way. Non-standard residues stand in square brackets, D forms with d. Residues, ends and D or L forms follow the SMILES beside them. *: point of attachment. Nva = CCC[C@H](N)C(=O)O; Cbz = O=C(OCc1ccccc1)*
# Test: qHTS of pediatric cancer cell lines to identify multiple opportunities for drug repurposing: Confirmatory screen for RD cells (AID 1347124);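 further: cells exposed to compound for 48 h before viability readout; nearly all actives have a fitted effect of over 65% in size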
# Conditions: RD rhabdomyosarcoma cell viability; series mostly up to 45.9 µM; activity change, negative = cytotoxic: at the top concentration
# Source text: Drug repurposing or repositioning has been offered as a strategy for drug development in oncology programs. This approach has special potential for childhood cancers and other rare or orphan diseases, where the expected return on new drug development has been a disincentive to pharmaceuticals.
# In this project we exploit the poly-pharmacology of drugs to discover new indications via phenotypic screening of a panel of 19 well-characterized cell lines derived from solid tumors seen in children and adolescents. The goal is to identify approved drugs with previously unrecognized anticancer properties that has the potential to reveal new mechanisms and biological processes involved in carcinogenesis or drug resistance. We employed a titration-based paradigm (quantitative high-throughput screening or qHTS), where all compounds were tested at multiple concentrations for their effect on cell viability. Concentration-response curves (CRCs) were derived directly from the primary screen, and both potency and efficacy values were used to identify compounds with robust bioactivity profiles. We screened the NIH Chemical Genomics Center (NCGC) Pharmaceutical Collection (NPC) and Mechanism Interrogation Plate (MIPE) small molecule collections of approved and investigational compounds against these cell lines; and measured metabolically active cells after 48 hours of compound treatment as a proxy for cell viability.
# Assay Submitter: Nathalia J. Martinez, National Center for Advancing Translational Sciences, National Institutes of Health, Rockville, MD, USA; email: natalia.martinez@nih.gov
# [1] Shen, M et al. Quantitative high-throughput phenotypic screening of pediatric cancer cell lines identifies multiple opportunities for drug repurposing. Oncotarget 2017 Dec 19;9(4):4758-4772. PMID 29435139.
# The cells were obtained from University of North Carolina (UNC), Pediatric Preclinical Testing Program (PPT), and Coriell Institute (CI).
# qHTS cell viability assay:
# Cells were assayed in growth media at a density of 500-1,000 cells/well. Five microliters of cells were dispensed into 1,536-well, white, solid-bottom, TC-treated plates (Greiner Bio One) using a multidrop dispenser and incubated at 37 degrees C, 5% CO2, under a humidified atmosphere for 5 hours. Twenty-three nanoliters of compounds and controls (neutral control DMSO or positive control bortezomib at final concentration of 2.3 µM) were subsequently transferred by Kalypsys pintool. For primary screens, the MIPE collection was tested at 11-point dilutions (final concentrations range from 0.78 nM to 46 µM) and the NPC collection at 8-point dilutions (final concentrations range from 0.59 nM to 46 µM). Compounds tested in follow-up screens were assayed at 11-point dilutions. Cells were incubated for 48 hours, followed by addition of 3 µL of CellTiter-Glo (Promega). After a 15 min incubation at room temperature, samples were analyzed for luminescence intensity using a ViewLux High-throughput CCD imager equipped with clear filters.
# On the % scale 0 is the no-effect control and ±100 the full control effect; potency means the concentration at half of the fitted maximal effect.
SMILES,"activity change, negative = cytotoxic",Potency
CC1(C)O[C@@H]2C[C@H]3[C@@H]4CCC5=CC(=O)C=C[C@]5(C)[C@@H]4[C@@H](O)C[C@]3(C)[C@]2(C(=O)CO)O1,3.75% (inactive),–
C=CC(=O)N1CCc2ccc(-n3c(=O)ccc4cnc5ccc(-c6cnn(C)c6)cc5c43)cc21,–,10.4 µM (active)
Cc1cc(Nc2ncc3c(n2)N(C)C(=O)N(c2cc(NC(=O)c4cccc(C(F)(F)F)c4)ccc2C)C3)n(C)n1,–,0.657 µM (active)
CC[C@]12C=CCN3CC[C@@]4(c5cc([C@@]6(C(=O)OC)C[C@H]7C[C@@H](C(C)(F)F)CN(Cc8c6[nH]c6ccccc86)C7)c(OC)cc5N(C)[C@H]4[C@@](O)(C(=O)OC)[C@H]1OC(C)=O)[C@@H]32,26.4% (inactive),–
CC(C)(O)Cn1c(NC(=O)c2ccc(-c3cn[nH]c3)s2)nc2cc(CN3CCOCC3)ccc21,–,0.827 µM (active)
COc1ccc2c(c1OC)C(=O)OC2[C@H]1c2c(cc3c(c2OC)OCO3)CCN1C (stereo not given in full),10.3% (inactive),–
C[C@H]1[C@@H](OC(=O)CCC(=O)O)O[C@@H]2O[C@@]3(C)CC[C@@H]4[C@H](C)CC[C@@H]1[C@@]24OO3,–,1.04 µM (active)
O=C(NCc1ccccc1)[C@H](Cc1ccccc1)NC(=O)[C@@H]1O[C@@H]1C(=O)NCCc1ccc(O)cc1,-25.4% (inactive),–
CNC(=O)c1ccc(Nc2cc(Nc3ccccc3S(=O)(=O)C(C)C)c3cc[nH]c3n2)nc1,–,9.27 µM (active)
CCC[C@@H](C=O)NC(=O)[C@H](CC(C)C)NC(=O)[C@H](CC(C)C)NC(=O)OCc1ccccc1 (Cbz-Leu-Leu-[Nva]-aldehyde),–,1.31 µM (active)
CC(C)(N)c1ccc(-c2nc3ccccc3nc2-c2ccccc2)cc1,-83% (inactive),–
CC(=O)SCC(Cc1ccccc1)C(=O)NCC(=O)OCc1ccccc1 (stereo not given),-3.02% (inactive),–
COC1=C2C[C@@H](C)C[C@H](OC)[C@@H](O)[C@@H](C)C=C(C)[C@H](OC(N)=O)[C@@H](OC)C=CC=C(C)C(=O)NC(=CC1=O)C2=O,–,0.928 µM (active)
CC(=O)N1CCN(c2ccc(OCc3nn(C)c(C)c3-c3cccc4c(CCCOc5cccc6ccccc56)c(C(=O)O)n(Cc5cccnc5)c34)cc2)CC1,-17.9% (inactive),–
CCS(=O)(=O)Nc1ccc2[nH]c(O)c(C(=Nc3ccc(CN4CCCCC4)cc3)c3ccccc3)c2c1,–,0.737 µM (active)
CC(=O)O[C@H]1C[C@@H]2CC[C@H]3[C@H]4C[C@H]([N+]5(C)CCCCC5)[C@@H](OC(C)=O)[C@@]4(C)CC[C@@H]3[C@@]2(C)C[C@H]1N1CCCCC1,-12.6% (inactive),–
Cn1cc(CNCC2CCN(c3ncc(C(=O)NO)cn3)CC2)c2ccccc21,–,0.329 µM (active)
C[C@H](NCc1ccc2c(c1)nc(NC(=O)c1ccc(-c3cn[nH]c3)s1)n2CCc1ccccc1)C(C)(C)C,–,1.17 µM (active)
CC(C)C[C@@H](C=O)NC(=O)[C@H](CC(C)C)NC(=O)[C@H](CC(C)C)NC(=O)OCc1ccccc1 (Cbz-Leu-Leu-Leu-aldehyde),–,0.657 µM (active)
CC(C=CC(=O)NO)=C[C@@H](C)C(=O)c1ccc(N(C)C)cc1,–,1.31 µM (active)

SMILES,"activity change, negative = cytotoxic",Potency
O=C(C=CC=Cc1ccc2c(c1)OCO2)N1CCCCC1,12.2% (inactive),–
CCc1cnn2c(NCc3ccc[n+]([O-])c3)cc(N3CCCC[C@@H]3CCO)nc12,19.5% (inactive),–
FC(F)c1nc2ccccc2n1-c1nc(N2CCOCC2)nc(N2CCOCC2)n1,–,8.27 µM (active)
C#CCC(Cc1cnc2nc(N)nc(N)c2n1)c1ccc(C(=O)N[C@@H](CCC(=O)O)C(=O)O)cc1 (stereo not given in full),–,0.233 µM (active)
O=C(O)C[C@H](O)C[C@H](O)C=Cc1c(C2CC2)nc2ccccc2c1-c1ccc(F)cc1,–,11.7 µM (active)
C=CCNC1=C2C[C@@H](C)C[C@H](OC)[C@@H](O)[C@@H](C)C=C(C)[C@H](OC(N)=O)[C@@H](OC)C=CC=C(C)C(=O)NC(=CC1=O)C2=O,–,0.131 µM (active)
CS(=O)(=O)N1CCc2c(-c3cnc(N)nc3)nc(N3CCOCC3)nc21,–,1.31 µM (active)
COc1cc(C[C@@H](CO)[C@H](CO)Cc2ccc(O)c(OC)c2)ccc1O,–,16.5 µM (active)
Cc1ccc([N+](=O)[O-])cc1S(=O)(=O)N(C)N=Cc1cnc2ccc(Br)cn12,–,4.65 µM (active)
CNC(=O)Nc1ccc(-c2nc(N3CC4CCC(C3)O4)c3cnn(C4CCC5(CC4)OCCO5)c3n2)cc1,–,0.522 µM (active)
Cc1cnc(Nc2ccc(N3CCN(C)CC3)cc2)nc1Nc1cccc(S(=O)(=O)NC(C)(C)C)c1,–,7.37 µM (active)
NS(=O)(=O)OC[C@@H]1C[C@@H](n2ccc3c(N[C@H]4CCc5ccccc54)ncnc32)C[C@H]1O,7.75% (inactive),–
Nc1nc2c(c(=O)[nH]1)N(C=O)[C@H](CNc1ccc(C(=O)N[C@@H](CCC(=O)O)C(=O)O)cc1)CN2,6.3% (inactive),–
Cn1cc(-c2cnn3c(N)c(Br)c([C@H]4CCCNC4)nc23)cn1,11.3% (inactive),–
C=CC(=O)Nc1cccc(Nc2nc(NC3CCC(N(C)C)CC3)nc3c2ncn3C(C)C)c1 (stereo not given),–,0.737 µM (active)
CC(C(C)N1CC(=O)NC(=O)C1)N1CC(=O)NC(=O)C1 (stereo not given),-17.2% (inactive),–
CC(=O)[C@]1(O)Cc2c(O)c3c(c(O)c2[C@@H](O[C@H]2C[C@H](N)[C@@H](O)[C@H](C)O2)C1)C(=O)c1ccccc1C3=O,–,0.737 µM (active)
O=C(C=CC#Cc1cccc(NS(=O)(=O)c2ccccc2)c1)NO,–,5.22 µM (active)
C[C@@H](Oc1ccc2[nH]nc(C=Cc3cnn(CCO)c3)c2c1)c1c(Cl)cncc1Cl,–,5.22 µM (active)
CCOc1cc2ncc(C#N)c(Nc3ccc(OCc4ccccn4)c(Cl)c3)c2cc1NC(=O)C=CCN(C)C,–,2.33 µM (active)
